# Data: PubChem BioAssay AID778 (Sanford-Burnham Center for Chemical Genomics, 2007)
# Screen size: about 96,000 compounds; about 20,000 (21%) were called active. These entries were drawn from the full list. Values without a mark were called inactive.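 Rule for the calls: active = CYP2C19 inhibition above a set limit at 5 µM in the primary screen (cut at about 50% in these data); inactive = the rest.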
# Biological target: Cytochrome P450 2C19 (Homo sapiens) (UniProt P33261)
# Assay: blockers of cytochrome P450 2C19 activity – biochemical, luminescence, ADME assay, primary screen (AID 778);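 note: plate controls were negative control wells for no effect and 2.5 mM tranylcypromine positive control for full effect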
# Settings: CYP2C19 Supersomes, luciferin-H EGE luminescence, 30 min; at 5 µM; stronger effect = higher value
# Cytochrome P450 2C19 (Homo sapiens), sequence (P33261 whole entry, looked up): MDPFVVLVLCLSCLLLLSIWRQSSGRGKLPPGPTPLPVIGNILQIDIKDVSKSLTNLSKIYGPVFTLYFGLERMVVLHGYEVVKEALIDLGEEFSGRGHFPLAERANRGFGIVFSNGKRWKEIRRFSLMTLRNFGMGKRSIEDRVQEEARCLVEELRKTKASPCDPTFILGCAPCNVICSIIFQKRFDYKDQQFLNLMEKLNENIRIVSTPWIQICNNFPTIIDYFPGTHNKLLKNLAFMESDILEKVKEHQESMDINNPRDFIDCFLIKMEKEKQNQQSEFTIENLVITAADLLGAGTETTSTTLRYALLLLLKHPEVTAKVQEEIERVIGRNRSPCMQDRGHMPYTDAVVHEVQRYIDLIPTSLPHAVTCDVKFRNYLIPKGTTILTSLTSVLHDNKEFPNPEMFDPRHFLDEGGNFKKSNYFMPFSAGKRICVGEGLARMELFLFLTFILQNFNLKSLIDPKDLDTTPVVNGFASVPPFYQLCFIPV
row,SMILES,inhibition
1,CCOc1cc(C)c(Cl)cc1S(=O)(=O)n1nnc2ccccc21,66.1% (active)
2,O=c1cc(CSc2ccc(Cl)cc2)nc(N2CCOCC2)[nH]1,38.8%
3,CC1Cc2cc(/C(O)=C3\C(=O)C(=O)N(CCN4CCOCC4)C3c3ccccc3F)ccc2O1 (stereo not given),-2.6%
4,O=C(Nc1nn(Cc2ccccc2F)cc1Br)c1cccs1,57.4% (active)
5,Cc1cc(N(C)C)cc(C)[n+]1[O-],-6.3%
6,NC(N)=N/N=C/c1ccc(OCc2ccc(Cl)cc2Cl)cc1,-10.2%
7,O=C1c2ccccc2C(=O)N1CCc1nn[nH]n1,-6.8%
8,Cc1ccc(-c2csc(N(Cc3ccco3)C(=O)c3cccs3)n2)cc1,68.5% (active)
9,COC(=O)c1ccc(Cc2ccccc2)o1,-1.3%
10,CCOC(=O)Cn1c(CN(Cc2ccccc2)Cc2ccccc2)nc2c1c(=O)[nH]c(=O)n2C,16.4%
11,Cc1ccc(CNC(=O)C2CC(c3ccccc3[N+](=O)[O-])=NO2)o1 (stereo not given),61.7% (active)
12,Cc1cc(=O)[nH]c(SCc2cccc(F)c2)n1,7%
13,O=C(c1ccco1)N1CCN(C(=O)C2CCCN(S(=O)(=O)c3cccc4nsnc34)C2)CC1 (stereo not given),1.6%
14,O=C(O)CCC(=O)N(Cc1cccs1)Cc1cccs1,-5.7%
15,COc1cccc(C(=O)Nc2c3c(nn2-c2cccc(C)c2C)CS(=O)(=O)C3)c1OC,-2.2%
16,COc1ccc2c(c1)CCc1c(C(=O)N3CCc4ccccc4C3)noc1-2,74.1% (active)
17,O=C(CC1(O)C(=O)N(CN2CCOCC2)c2ccccc21)c1ccccc1 (stereo not given),12.7%
18,CCN1CCCC1CNC(=O)c1cc2c(=O)n(C)c3ccccc3c2n1C (stereo not given),-9.3%
19,CC(C)(C)c1cc(CN2CCN(CCC#N)CC2)cc(C(C)(C)C)c1O,-2.1%
20,O=C(Nc1ccc(NC(=O)c2cccs2)cn1)c1ccco1,17.3%
21,c1cnc(NC2C3CC4CC(C3)CC2C4)nc1 (stereo not given),26%
22,Cc1ccc(C(=O)CSc2nnc(Cn3nnc4ccccc43)n2C)cc1,13.9%
23,Cc1noc(COc2ccccc2OCC(O)CNC(C)(C)C)n1 (stereo not given),-7.7%
24,CCCCCCOc1ccc(OC(=O)c2cccnc2)cc1,20.8%
25,C=CCOc1c2ccc(C(=O)N(CC)c3ccc(OC)cc3)cc2nn1C,44.1%

row,SMILES,inhibition
1,C=CCc1cccc2cc(C(=O)N3CCN(C(=O)OCC)CC3)c(=O)oc12,-8%
2,O=C(/C=C/Nc1ccccc1)c1cnc(-c2ccccc2)s1,0.3%
3,CC(N)C12CC3CC(CC(O)(C3)C1)C2 (stereo not given),6.1%
4,CCS(=O)(=O)Nc1ccc(C2=NN(S(=O)(=O)c3ccc(F)cc3)C(c3ccco3)C2)cc1 (stereo not given),82.8% (active)
5,CCOC1CS(=O)(=O)CC1OCC (stereo not given),-10.9%
6,COC(=O)CSc1snnc1-c1ccc(Cl)c(Cl)c1,44.8%
7,Cc1ccc(NC(=S)NCCN2CCOCC2)cc1,23%
8,CC(Oc1ccc(Cl)cc1Cl)C(=O)/C=C/N(C)C (stereo not given),60.1% (active)
9,CCOc1ccc(S(=O)(=O)n2ccnc2)c2ccccc12,66.5% (active)
10,O=S(=O)(N1CCOCC1)N1CCN(c2ccccc2F)CC1,61.1% (active)
11,CCOC(=O)N1CCN(C(c2cccnc2)c2ccc3cccnc3c2O)CC1 (stereo not given),48%
12,Clc1ccc(CSc2nnc([C@@H]3CCCN3)o2)cc1,97.9% (active)
13,CCOC(=O)c1cc2cc(-c3c(C(=O)OCC)oc4cc(O)cc(O)c4c3=O)ccc2o1,69.8% (active)
14,CC1CCCN(Cc2nc3c(c(=O)n(C)c(=O)n3C)n2CC(=O)c2ccccc2)C1 (stereo not given),15.6%
15,CN(CCO)Cc1csc2ccc(Br)cc12,-8.9%
16,CCOC(=O)CCc1c(C)c2ccc(OCc3nn[nH]n3)c(C)c2oc1=O,0%
17,COc1ccc(Cl)cc1C(=O)Nc1ccc(N(C)C(C)=O)cc1,25.6%
18,CN1CCc2c(sc3c2c(NCc2ccco2)nc2nnnn23)C1,37.8%
19,COc1cc(/C=C2\SC(=S)N(Nc3ncc(C(F)(F)F)cc3Cl)C2=O)cc(OC)c1OC,31.7%
20,Cc1cccc(S(=O)(=O)CC(=O)Nc2nc(-c3ccccc3)cs2)c1,35.4%
21,Cc1ccc(S(=O)(=O)N2CCCC2C(=O)NCc2ccco2)cc1 (stereo not given),81.7% (active)
22,CCc1nnc(NC(=O)CCC(=O)O)s1,-16.3%
23,Cc1cc(N2C(=O)C(=O)/C(=C(/O)c3ccc(Cl)cc3)C2c2cccc(Br)c2)no1 (stereo not given),-6.1%
24,CC(NC(=O)CSc1nc2c(cc1C#N)CN(C)CC2)c1ccccc1 (stereo not given),79.6% (active)
25,COc1cccc2c1OCC(C(=O)NCc1ccc(Cl)cc1Cl)=C2,28.2%

row,SMILES,inhibition
1,CCCCNC(=S)NNC(=O)c1cc(C)on1,26.1%
2,CCN(CC)C(=O)N1CCN(C(=O)c2ccc(C)cn2)CC1,4.3%
3,O=C(NCC(F)(F)F)Nc1nnc(C(F)(F)F)s1,-26%
4,CCOc1cc(C2C(C(=O)OC)=CN(C3CCCC3)C=C2C(=O)OC)cc(Br)c1O,-1.9%
5,O=C1CSC(c2cccc(F)c2)N1c1ccccc1F (stereo not given),32.9%
6,CC(=O)c1c(N2CCOCC2)nc(=S)n(-c2cc(C)ccc2C)c1C,-10.5%
7,O=C1C2(c3ccccc3)CN(CCCO)CC1(c1ccccc1)CN(CCCO)C2,6.9%
8,CCn1c2ccccc2c2cc(NC(=S)N3CCOCC3)ccc21,11.1%
9,CC(C)(C)c1cc(=O)n2c(nc3ccccc32)[nH]1,12.3%
10,Cc1ccc(C(=O)Nc2ccccc2C(=O)NC2CCCCC2)cc1S(=O)(=O)N1CCOCC1,21.5%
11,Cc1ccc(S(=O)(=O)/N=C(\CN2CCOCC2)N2CCOCC2)cc1,-1.3%
12,O=C(c1ccc(Cl)c(Cl)c1)N1CCCC1,15.1%
13,Cc1c(Br)cc(C(=O)N2CCCCCC2)c(C)c1C,96% (active)
14,Cn1c(C(=O)NCCCN2CCCCC2)cc2sccc21,5.3%
15,COc1ccc(N2C(=O)c3cccc4cccc(c34)C2=O)nn1,-8.5%
16,Cc1ccc(SC(=O)COc2ccc(C)c(C)c2)cc1,1.6%
17,c1ccc(-c2cc(-c3nnc4sc(-c5ccccn5)nn34)[nH]n2)cc1,10.4%
18,CCN(CC)CCN1C(=O)C(=O)/C(=C(/O)c2cnn(-c3ccccc3)c2C)C1c1cccs1 (stereo not given),-2%
19,Cn1c(CCN2CCCCCC2)nc2cc(NC(=O)Nc3ccccc3)ccc21,-3.4%
20,CCN(CC)S(=O)(=O)c1ccc2nc(CSc3nnnn3-c3ccc(O)cc3)[nH]c2c1,66.1% (active)
21,CCOc1ccccc1-n1c(SCC(=O)N2CCCC2)nnc1-c1ccoc1C,2%
22,CCS(=O)(=O)NCCc1ccc(OC)c(OC)c1,12.9%
23,Nc1nonc1-c1nc2ccccc2n1CCC(=O)O,-2.5%
24,Cc1cnc(NC(=O)CSc2c(Cl)cccc2Cl)s1,-7.1%
25,CCn1cc(C(=O)NCC2CCCO2)c(=O)c2cc(S(=O)(=O)N3CCCCC3)ccc21 (stereo not given),13.6%

row,SMILES,inhibition
1,O=C1c2ccccc2C(=O)N1CC1c2ccccc2CCN1S(=O)(=O)c1ccccc1 (stereo not given),36.9%
2,COc1cccc(/C=N\Nc2nncc(-c3ccccc3)n2)c1,-7%
3,N#Cc1ccc(-c2ccc(F)cc2)nc1Sc1ccccc1,3.5%
4,CCn1c(SCC(=O)c2ccc(Cl)s2)nnc1-c1cccs1,94.2% (active)
5,CCCCC(=O)N1CC2(C)CN(C(=O)CCCC)CC(C)(C1)C2=O,-1.6%
6,O=C1CSC(c2ccc(Cl)cc2)N1 (stereo not given),13.7%
7,COc1ccc(NC(=O)c2cccc(NC(=O)c3ccco3)c2)c(OC)c1,15.1%
8,CC(=O)Nc1ccc(S(=O)(=O)Nc2nc3n(n2)C(c2ccccc2)CC(=O)N3)cc1 (stereo not given),-6%
9,CCCC1NC(=O)NC(C)=C1C(=O)OCC (stereo not given),17%
10,Cc1nc(SCC(=O)N2CC(=O)Nc3ccccc32)c2c(C)c(C)sc2n1,49.9%
11,Cc1ccn(C(CC(=O)c2ccc(Br)cc2)C(=O)O)n1 (stereo not given),-25.7%
12,CCC(=O)N1CCN=C1SCc1ccc(F)cc1,78.7% (active)
13,N#CC1=C(N)Oc2cc(O)ccc2C1C1CCCCC1 (stereo not given),35.8%
14,CC(=O)c1ccc(Oc2cc(C)nc(-n3nc(C)cc3C)n2)cc1,-5.5%
15,COc1ccccc1C(=O)n1nc(-c2ccccc2)nc1N,74.3% (active)
16,CCC(CC)C(=O)Nc1cc(C(=O)OC)cc(C(=O)OC)c1,1.1%
17,COc1ccc(/C=N/Nc2nc3ccccc3o2)cc1OC,-0.5%
18,CCOc1ccc(Cn2nnc(C(=O)Nc3ccc(OC)cc3OC)c2N)cc1,-21.9%
19,Cc1ccc(NC(=O)c2ccc(CSc3ncnc4nc[nH]c34)cc2)c(C)c1,11.8%
20,COc1ccccc1C1=Nc2cccc3cccc(c23)N1,32.8%
21,CN1C(=O)c2ccccc2C(C(=O)NCCCN2CCCC2)C1c1c[nH]c2ccccc12 (stereo not given),-6.7%
22,O=C1c2ccccc2C(=O)c2c1cccc2N1CCN(Cc2ccccc2)CC1,13.4%
23,C=CCOC(=O)C1=C(C)NC(C)=C(C(=O)OCC=C)C1c1cccs1,77% (active)
24,CCCCc1nc2c(=O)[nH]c3ccccc3c2o1,-9.6%
25,COc1ccc(CN2CCn3ncc(C(=O)Nc4ccc(Cl)cc4Cl)c3C2=O)cc1,-8.8%
